Assay results reported in PubChem BioAssay (EPA / NIEHS).
Where “and” joins values, the source holds several entries; their conditions need not be identical. Equal values may be shown once. Records with an inconclusive call do not appear. Calls of active or inactive are those of the source. How the source made its calls, unless noted: active means hit-call score of the fitted dose curve at least 0.9, where 1 is the maximum; inactive means score below 0.9.

Experiments:
[1] = BSK_4H_Eotaxin3: BioMAP Diversity Plus: 4H Assay for Eotaxin 3 Biomarker Activity (AID 2283000); details: primary human endothelial cells (HUVEC); actives raise or lower the signal;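 further: CCL26 protein level quantified by ELISA in parallel with SRB cytotoxicity check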
Summary of the method: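 Chemicals were added to human umbilical vein endothelium cultures, and Eotaxin-3 was quantified by ELISA at 24 h. Values were derived by bidirectional fitting with DMSO serving as negative control and activity baseline.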

[2] = biological target: human Peroxisome Proliferator-activated Receptor alpha (PPARa), PPARA (gene 5465) (UniProt Q07869); experiment: ATG_PPARa_TRANS: Attagene TRANS-FACTORIAL HepG2 Assay for human Peroxisome Proliferator-activated Receptor alpha (PPARa) (AID 2283001; active means hit-call score of the fitted dose curve at least 0.9, where 1 is the maximum)
Summary of the method: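 Reporter transcripts quantified by RT-PCR plus capillary electrophoresis after 24 h treatment, fitted upward relative to DMSO. Cells: human HepG2 transiently carrying multiple GAL4-UAS reporter units driven by NR-Gal4 chimeras.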

[3] = biological target: human Peroxisome Proliferator-activated Receptor delta (PPARd), PPARD (gene 5467) (UniProt Q03181); experiment: ATG_PPARd_TRANS: Attagene TRANS-FACTORIAL HepG2 Assay for human Peroxisome Proliferator-activated Receptor delta (PPARd) (AID 2283002; active means hit-call score of the fitted dose curve at least 0.9, where 1 is the maximum)
Summary of the method: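 Transient HepG2 transfection (multiple GAL4-UAS RTUs, chimeric receptor-Gal4); 24 h dosing; total RNA → oligo(dT) RT → PCR → 6-FAM primer extension → HpaI cut → CE. Positive direction vs DMSO.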

[4] = BSK_3C_Proliferation: Cell Proliferation Assessment in the BioMAP Diversity Plus: 3C Assay (AID 2283006); details: primary human endothelial cells (HUVEC);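 on AC50: potency may reflect either rise or fall in cell number versus DMSO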
Summary of the method: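 Cells (human umbilical vein endothelial, sub-confluent) receive test chemical; after 48 h they are fixed in 10% trichloroacetic acid, stained with 0.1% SRB and read at 560 nm. Activity is referenced to DMSO, fitting increases and decreases.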

[5] = biological target: Peroxisome proliferator-activated receptor gamma (Homo sapiens) (UniProt P37231); experiment: ATG_PPARg_TRANS: Attagene TRANS-FACTORIAL HepG2 Assay for human Peroxisome Proliferator-activated Receptor-gamma (PPARg) (AID 2283007; active means hit-call score of the fitted dose curve at least 0.9, where 1 is the maximum)
Summary of the method: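 Human hepatoma HepG2, transient MRTU transfection, 24 h treatment. mRNA reporter signal by RT-PCR plus capillary electrophoresis, fluorescence detection; fitted for increase over DMSO negative control.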

[6] = biological target: Nuclear receptor subfamily 1 group I member 2 (Homo sapiens) (UniProt O75469); experiment: ATG_PXR_TRANS: Attagene TRANS-FACTORIAL HepG2 Assay for human Pregnane X Receptor (PXR) (AID 2283008; active means hit-call score of the fitted dose curve at least 0.9, where 1 is the maximum)
Summary of the method: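 Trans-factorial format: exogenous NR-Gal4 fusion activity, not endogenous factor, in transfected human HepG2 liver cells. After 24 h dosing, RNA isolated, reverse-transcribed, amplified and resolved by capillary electrophoresis; induction scored versus DMSO.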

[7] = biological target: human RAR-related Orphan Receptor beta (RORb), RORB (gene 6096) (UniProt Q92753); experiment: ATG_RORb_TRANS: Attagene TRANS-FACTORIAL HepG2 Assay for human RAR-related Orphan Receptor beta (RORb) (AID 2283010; active means hit-call score of the fitted dose curve at least 0.9, where 1 is the maximum)
Summary of the method: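 Transfect HepG2 with multiple GAL4-UAS reporter transcription units; dose chemicals for 24 h; isolate RNA, reverse-transcribe and PCR-amplify reporter sequences; label, digest and resolve fragments by capillary electrophoresis; fit increases relative to DMSO.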

[8] = biological target: human RAR-related Orphan Receptor gamma (RORg), RORC (gene 6097) (UniProt P51449); experiment: ATG_RORg_TRANS: Attagene TRANS-FACTORIAL HepG2 Assay for human RAR-related Orphan Receptor gamma (RORg) (AID 2283011; active means hit-call score of the fitted dose curve at least 0.9, where 1 is the maximum)
Summary of the method: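 First, HepG2 liver cells were transfected with GAL4-UAS-driven reporter constructs and the RORg-Gal4 fusion. Next, they were treated with chemical for 24 h. Finally, reporter mRNA was quantified by RT-PCR and capillary electrophoresis, with upward activity fitted against DMSO.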

[9] = biological target: Retinoic acid receptor RXR-alpha (Homo sapiens) (UniProt P19793); experiment: ATG_RXRa_TRANS: Attagene TRANS-FACTORIAL HepG2 Assay for human Retinoid X Receptor alpha (RXRa) (AID 2283012; active means hit-call score of the fitted dose curve at least 0.9, where 1 is the maximum)
Summary of the method: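 Measures exogenous chimeric NR-GAL4 activity in transfected HepG2 liver cells after 24 h of dosing. Induced reporter mRNA was detected by RT-PCR with capillary electrophoresis, and gain of signal was analysed against DMSO.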

[10] = read-out: E-selectin (Homo sapiens) (UniProt P16581); experiment: BSK_3C_Eselectin: BioMAP Diversity Plus: 3C Assay for Eselectin Biomarker Activity (AID 2283015); details: primary human endothelial cells (HUVEC); actives raise or lower the signal;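 further: cell surface E-selectin protein quantified by ELISA 24 h after dosing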
Summary of the method: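 ELISA read-out of E-selectin on endothelial monolayers after 24 h chemical treatment. Human umbilical vein primary cells served as the system, with DMSO defining baseline activity for bidirectional fitting.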

[11] = read-out: Interleukin-1 alpha (IL1a), IL1A (gene 3552); experiment: BSK_BE3C_IL1a: BioMAP Diversity Plus: BE3C Assay for Interleukin-1 alpha (IL1a) Biomarker Activity (AID 2283016); details: primary human bronchial epithelial cells; actives raise or lower the signal
Summary of the method: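 Signal from IL-1a ELISA, taken 24 h after chemical dosing of human bronchial epithelial cells, is compared with DMSO as baseline using bidirectional curve fitting.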

[12] = read-out: Monocyte Chemoattractant Protein-1 (MCP1), CCL2 (gene 6347); experiment: BSK_3C_MCP1: BioMAP Diversity Plus: 3C Assay for Monocyte Chemoattractant Protein-1 (MCP1) Biomarker Activity (AID 2283017); details: primary human endothelial cells (HUVEC); actives raise or lower the signal
Summary of the method: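 ELISA read-out of MCP-1 from human umbilical vein endothelial cell cultures harvested 24 h post-dosing. Gain or loss of signal was fitted relative to DMSO.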

[13] = read-out: Monocyte Chemoattractant Protein-1 (MCP1), CCL2 (gene 6347); experiment: BSK_4H_MCP1: BioMAP Diversity Plus: 4H Assay for Monocyte Chemoattractant Protein-1 (MCP1) Biomarker Activity (AID 2283018); details: primary human endothelial cells (HUVEC); actives raise or lower the signal
Summary of the method: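 Endothelial cells from umbilical vein were treated with test chemical, then after 24 h MCP-1 levels were quantified by ELISA; endpoint values came from bidirectional fitting with DMSO as baseline of activity.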

[14] = read-out: Human Leukocyte Antigen - DR isotype (HLADR), HLA-DRA (gene 3122); experiment: BSK_3C_HLADR: BioMAP Diversity Plus: 3C Assay for Human Leukocyte Antigen - DR isotype (HLADR) Biomarker Activity (AID 2283019); details: primary human endothelial cells (HUVEC); actives raise or lower the signal
Summary of the method: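 ELISA readout of surface HLA-DR on human umbilical vein endothelium, taken 24 h after chemical treatment. Gain- and loss-of-signal were both fitted relative to DMSO.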

[15] = biological target: human Retinoic Acid Receptor gamma (RARg), RARG (gene 5916) (UniProt P13631); experiment: ATG_RARg_TRANS: Attagene TRANS-FACTORIAL HepG2 Assay for human Retinoic Acid Receptor gamma (RARg) (AID 2283009; active means hit-call score of the fitted dose curve at least 0.9, where 1 is the maximum)
Summary of the method: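 TRANS format measured activity of exogenous NR-GAL4 fusion (RARg) in transfected HepG2 liver cells after 24 h dosing. Induced reporter RNA was detected by RT-PCR/capillary electrophoresis fluorescence, analysed in the positive direction against DMSO.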

[16] = biological target: human Thyroid Receptor alpha (THRa1), THRA (gene 7067) (UniProt P10827); experiment: ATG_THRa1_TRANS: Attagene TRANS-FACTORIAL HepG2 Assay for human Thyroid Receptor alpha (THRa1) (AID 2283014; active means hit-call score of the fitted dose curve at least 0.9, where 1 is the maximum)
Summary of the method: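 Reporter transcript induction, read by capillary electrophoresis of 6-FAM-labelled RT-PCR products, reflects activity of a transfected THRa1-Gal4 fusion in HepG2 liver cells. Cells were dosed for 24 h; activity was fitted in the positive direction against DMSO.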

[17] = biological target: human Retinoic Acid Receptor beta (RARb), RARB (gene 5915) (UniProt P10826); experiment: ATG_RARb_TRANS: Attagene TRANS-FACTORIAL HepG2 Assay for human Retinoic Acid Receptor beta (AID 2283004; active means hit-call score of the fitted dose curve at least 0.9, where 1 is the maximum)
Summary of the method: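 Transient transfection of HepG2 with multiple reporter units → chemical dosing, 24 h → total RNA isolation → RT with oligo(dT) → reporter-specific PCR, 6-FAM primer extension, HpaI digest → capillary electrophoresis. Positive direction vs DMSO control.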

[18] = biological target: Retinoic acid receptor alpha (Homo sapiens) (UniProt P10276); experiment: ATG_RARa_TRANS: Attagene TRANS-FACTORIAL HepG2 Assay for human Retinoic Acid Receptor alpha (RARa) (AID 2283005; active means hit-call score of the fitted dose curve at least 0.9, where 1 is the maximum)
Summary of the method: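 Reporter transcripts, measured by RT-PCR with fluorescent labeling and capillary electrophoresis after 24 h dosing, reflect activity of an exogenous human RARa–GAL4 fusion in transiently transfected HepG2. Fitted for increase relative to DMSO.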

[19] = biological target: human Retinoid X Receptor beta (RXRb), RXRB (gene 6257) (UniProt P28702); experiment: ATG_RXRb_TRANS: Attagene TRANS-FACTORIAL HepG2 Assay for human Retinoid X Receptor beta (RXRb) (AID 2283013; active means hit-call score of the fitted dose curve at least 0.9, where 1 is the maximum)
Summary of the method: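 Chimeric receptor-Gal4 activity was assessed in transiently transfected human HepG2 cells after 24 h exposure. Transcripts from GAL4-UAS reporters were quantified by fluorescent RT-PCR and capillary electrophoresis, with DMSO as negative control and baseline.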

Measured: AC50

Chain of human Retinoic Acid Receptor beta (RARb), RARB (gene 5915) (P10826 whole entry, looked up): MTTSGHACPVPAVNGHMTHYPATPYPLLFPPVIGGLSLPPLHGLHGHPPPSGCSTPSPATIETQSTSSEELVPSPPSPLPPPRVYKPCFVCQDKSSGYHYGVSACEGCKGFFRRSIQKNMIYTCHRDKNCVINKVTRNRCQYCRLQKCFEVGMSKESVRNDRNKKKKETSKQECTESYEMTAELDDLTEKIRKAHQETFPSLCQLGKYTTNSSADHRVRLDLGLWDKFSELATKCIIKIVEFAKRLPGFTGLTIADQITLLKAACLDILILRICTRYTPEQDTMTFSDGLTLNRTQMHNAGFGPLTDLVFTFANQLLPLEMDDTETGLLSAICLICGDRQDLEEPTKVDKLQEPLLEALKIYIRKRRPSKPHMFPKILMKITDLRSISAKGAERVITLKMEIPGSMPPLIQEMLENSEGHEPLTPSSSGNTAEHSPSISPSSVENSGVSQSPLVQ
Chain of human Peroxisome Proliferator-activated Receptor alpha (PPARa), PPARA (gene 5465) (Q07869 whole entry, looked up, the tested form may be a part): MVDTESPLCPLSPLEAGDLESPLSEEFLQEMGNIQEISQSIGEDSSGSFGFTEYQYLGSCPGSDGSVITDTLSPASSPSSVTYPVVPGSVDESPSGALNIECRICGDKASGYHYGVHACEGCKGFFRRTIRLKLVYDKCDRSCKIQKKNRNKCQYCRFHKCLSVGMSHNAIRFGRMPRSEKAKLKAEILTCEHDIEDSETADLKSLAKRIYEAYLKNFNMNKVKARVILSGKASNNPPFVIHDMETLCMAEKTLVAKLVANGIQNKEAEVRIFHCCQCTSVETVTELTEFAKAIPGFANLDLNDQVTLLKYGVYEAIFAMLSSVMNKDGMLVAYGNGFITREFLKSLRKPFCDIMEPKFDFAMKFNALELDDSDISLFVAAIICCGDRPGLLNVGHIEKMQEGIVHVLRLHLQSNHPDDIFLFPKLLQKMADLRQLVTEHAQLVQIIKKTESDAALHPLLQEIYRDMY
Chain of Peroxisome proliferator-activated receptor gamma (Homo sapiens) (P37231 whole entry, looked up): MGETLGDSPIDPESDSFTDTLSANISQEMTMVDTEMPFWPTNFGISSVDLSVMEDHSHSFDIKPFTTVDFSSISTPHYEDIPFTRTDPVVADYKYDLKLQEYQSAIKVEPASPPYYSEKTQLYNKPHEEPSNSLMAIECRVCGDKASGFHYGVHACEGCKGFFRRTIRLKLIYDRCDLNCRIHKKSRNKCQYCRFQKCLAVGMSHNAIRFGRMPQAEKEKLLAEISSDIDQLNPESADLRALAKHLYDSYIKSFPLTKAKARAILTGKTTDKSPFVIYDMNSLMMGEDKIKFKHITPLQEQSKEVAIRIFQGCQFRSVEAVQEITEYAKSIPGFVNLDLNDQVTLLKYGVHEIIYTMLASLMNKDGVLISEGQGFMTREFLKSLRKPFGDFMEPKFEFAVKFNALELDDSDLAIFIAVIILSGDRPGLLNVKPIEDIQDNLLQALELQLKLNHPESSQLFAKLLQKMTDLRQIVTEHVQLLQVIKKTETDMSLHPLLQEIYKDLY
Chain of Nuclear receptor subfamily 1 group I member 2 (Homo sapiens) (O75469 whole entry, looked up, the tested form may be a part): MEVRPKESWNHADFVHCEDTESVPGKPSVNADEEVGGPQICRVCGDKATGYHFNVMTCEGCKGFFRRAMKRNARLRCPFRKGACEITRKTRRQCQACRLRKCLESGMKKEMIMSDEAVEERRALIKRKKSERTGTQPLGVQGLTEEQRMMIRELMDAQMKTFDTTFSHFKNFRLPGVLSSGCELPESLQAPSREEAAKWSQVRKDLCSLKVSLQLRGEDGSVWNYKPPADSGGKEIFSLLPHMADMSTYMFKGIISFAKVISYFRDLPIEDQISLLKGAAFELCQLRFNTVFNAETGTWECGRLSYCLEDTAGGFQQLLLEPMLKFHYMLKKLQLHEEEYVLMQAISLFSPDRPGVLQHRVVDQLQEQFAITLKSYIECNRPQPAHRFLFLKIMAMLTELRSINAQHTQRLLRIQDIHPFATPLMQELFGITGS
Chain of E-selectin (Homo sapiens) (P16581 whole entry, looked up): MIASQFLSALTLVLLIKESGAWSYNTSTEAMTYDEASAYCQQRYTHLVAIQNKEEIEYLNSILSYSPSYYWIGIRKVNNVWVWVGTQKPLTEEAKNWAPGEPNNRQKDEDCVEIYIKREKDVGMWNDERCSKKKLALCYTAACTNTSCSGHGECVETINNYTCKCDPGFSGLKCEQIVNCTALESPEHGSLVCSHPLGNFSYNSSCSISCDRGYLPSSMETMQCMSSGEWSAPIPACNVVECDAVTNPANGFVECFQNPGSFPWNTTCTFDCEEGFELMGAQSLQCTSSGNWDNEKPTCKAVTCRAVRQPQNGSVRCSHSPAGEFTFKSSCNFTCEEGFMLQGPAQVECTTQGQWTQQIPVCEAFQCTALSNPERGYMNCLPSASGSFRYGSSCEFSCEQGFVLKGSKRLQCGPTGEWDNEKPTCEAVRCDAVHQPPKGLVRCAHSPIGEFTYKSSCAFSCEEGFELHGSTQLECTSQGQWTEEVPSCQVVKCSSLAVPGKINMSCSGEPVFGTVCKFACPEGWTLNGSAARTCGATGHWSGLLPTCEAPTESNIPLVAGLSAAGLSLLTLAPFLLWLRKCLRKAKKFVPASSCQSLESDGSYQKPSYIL
Chain of Retinoic acid receptor alpha (Homo sapiens) (P10276 whole entry, looked up, the tested form may be a part): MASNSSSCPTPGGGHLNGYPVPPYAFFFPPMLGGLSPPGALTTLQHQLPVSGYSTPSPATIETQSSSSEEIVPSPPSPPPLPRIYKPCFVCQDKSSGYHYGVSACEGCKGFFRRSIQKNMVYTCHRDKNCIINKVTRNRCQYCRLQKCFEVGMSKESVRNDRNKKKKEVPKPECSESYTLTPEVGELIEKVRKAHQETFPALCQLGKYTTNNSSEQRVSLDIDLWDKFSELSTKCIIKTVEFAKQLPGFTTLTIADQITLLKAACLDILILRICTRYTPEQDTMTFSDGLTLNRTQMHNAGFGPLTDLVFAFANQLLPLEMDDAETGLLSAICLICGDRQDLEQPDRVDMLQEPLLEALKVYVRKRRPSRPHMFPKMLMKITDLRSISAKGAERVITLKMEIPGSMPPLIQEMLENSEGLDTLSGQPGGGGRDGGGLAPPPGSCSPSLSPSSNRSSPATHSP
Chain of Retinoic acid receptor RXR-alpha (Homo sapiens) (P19793 whole entry, looked up, the tested form may be a part): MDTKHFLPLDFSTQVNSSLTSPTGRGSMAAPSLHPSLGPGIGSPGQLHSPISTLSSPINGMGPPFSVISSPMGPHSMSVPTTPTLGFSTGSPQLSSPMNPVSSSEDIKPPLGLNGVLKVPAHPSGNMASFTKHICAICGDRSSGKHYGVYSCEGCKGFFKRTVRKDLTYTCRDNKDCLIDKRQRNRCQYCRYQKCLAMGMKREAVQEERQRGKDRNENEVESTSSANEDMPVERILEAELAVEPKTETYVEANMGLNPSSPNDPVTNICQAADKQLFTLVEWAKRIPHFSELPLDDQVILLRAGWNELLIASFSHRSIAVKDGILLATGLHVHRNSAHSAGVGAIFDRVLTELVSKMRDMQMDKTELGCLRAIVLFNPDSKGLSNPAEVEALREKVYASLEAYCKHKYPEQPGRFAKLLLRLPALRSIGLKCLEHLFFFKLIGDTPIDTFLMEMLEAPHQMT
Chain of human RAR-related Orphan Receptor gamma (RORg), RORC (gene 6097) (P51449 whole entry, looked up, the tested form may be a part): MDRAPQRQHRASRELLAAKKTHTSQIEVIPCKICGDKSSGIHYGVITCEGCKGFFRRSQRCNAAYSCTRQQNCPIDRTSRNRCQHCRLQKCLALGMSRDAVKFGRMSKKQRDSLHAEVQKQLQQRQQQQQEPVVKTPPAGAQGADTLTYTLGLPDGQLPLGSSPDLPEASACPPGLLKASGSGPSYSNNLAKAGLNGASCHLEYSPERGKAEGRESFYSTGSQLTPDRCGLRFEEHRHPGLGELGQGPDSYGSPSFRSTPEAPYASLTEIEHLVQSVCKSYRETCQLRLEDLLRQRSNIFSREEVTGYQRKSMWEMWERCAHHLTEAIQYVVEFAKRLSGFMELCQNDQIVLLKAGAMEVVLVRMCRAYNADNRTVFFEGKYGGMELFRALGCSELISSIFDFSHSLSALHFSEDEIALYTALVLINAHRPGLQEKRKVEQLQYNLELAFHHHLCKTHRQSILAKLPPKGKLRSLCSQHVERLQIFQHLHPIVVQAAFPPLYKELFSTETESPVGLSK
Chain of human Peroxisome Proliferator-activated Receptor delta (PPARd), PPARD (gene 5467) (Q03181 whole entry, looked up, the tested form may be a part): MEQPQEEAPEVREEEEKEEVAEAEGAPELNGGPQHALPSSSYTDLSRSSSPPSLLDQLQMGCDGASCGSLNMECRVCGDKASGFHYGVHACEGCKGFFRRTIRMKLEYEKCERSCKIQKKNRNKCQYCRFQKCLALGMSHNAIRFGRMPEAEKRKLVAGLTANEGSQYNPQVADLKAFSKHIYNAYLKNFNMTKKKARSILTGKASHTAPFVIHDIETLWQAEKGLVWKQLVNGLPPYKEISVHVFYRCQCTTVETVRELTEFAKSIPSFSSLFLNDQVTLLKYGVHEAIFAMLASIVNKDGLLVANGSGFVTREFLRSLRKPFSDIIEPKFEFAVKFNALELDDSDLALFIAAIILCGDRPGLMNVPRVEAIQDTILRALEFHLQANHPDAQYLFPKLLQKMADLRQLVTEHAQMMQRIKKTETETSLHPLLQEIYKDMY
Chain of human Retinoid X Receptor beta (RXRb), RXRB (gene 6257) (P28702 whole entry, looked up, the tested form may be a part): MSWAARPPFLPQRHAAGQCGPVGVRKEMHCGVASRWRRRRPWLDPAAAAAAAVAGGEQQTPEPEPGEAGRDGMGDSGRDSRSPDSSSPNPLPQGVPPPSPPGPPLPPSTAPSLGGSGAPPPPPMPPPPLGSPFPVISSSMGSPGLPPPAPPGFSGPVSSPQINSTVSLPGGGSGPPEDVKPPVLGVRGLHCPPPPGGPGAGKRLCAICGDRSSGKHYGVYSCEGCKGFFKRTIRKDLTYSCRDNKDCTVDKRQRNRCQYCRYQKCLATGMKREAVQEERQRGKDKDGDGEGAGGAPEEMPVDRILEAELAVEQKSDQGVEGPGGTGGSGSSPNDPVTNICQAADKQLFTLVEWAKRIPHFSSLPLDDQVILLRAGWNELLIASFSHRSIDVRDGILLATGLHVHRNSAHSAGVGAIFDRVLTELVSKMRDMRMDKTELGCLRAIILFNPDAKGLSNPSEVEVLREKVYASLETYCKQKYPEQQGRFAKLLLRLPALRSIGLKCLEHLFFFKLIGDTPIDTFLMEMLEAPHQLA

O=S(=O)(O)CCC(F)(F)C(F)(F)C(F)(F)C(F)(F)C(F)(F)C(F)(F)C(F)(F)C(F)(F)F
not listed: [15] | [16] | [17] | [18] | [19]
inactive: all other assays above

OCC(F)(F)C(F)(F)C(F)(F)CO
inactive: [1] | [2] | [3] | [4] | [9] | [10] | [11] | [12] | [13] | [14]

CO[Si](C)(CCC(F)(F)C(F)(F)C(F)(F)C(F)(F)C(F)(F)C(F)(F)F)OC
not listed: [7] | [17] | [18] | [19]
inactive: all other assays above

NCC(F)(F)C(F)(F)C(F)(F)C(F)(F)C(F)(F)C(F)(F)F
not listed: [7] | [15] | [16]
inactive: all other assays above

CNS(=O)(=O)C(F)(F)C(F)(F)C(F)(F)C(F)(F)C(F)(F)C(F)(F)C(F)(F)C(F)(F)F
active: [4] 30 µM and 23.8 µM | [14] 6.3 µM and 8.04 µM
not listed: [8]
inactive: all other assays above

C=C(C)C(=O)OCC(F)(F)C(F)(F)C(F)(F)C(F)F
not listed: [7] | [15] | [16] | [17] | [19]
inactive: all other assays above

C[Si](Cl)(Cl)CCC(F)(F)C(F)(F)C(F)(F)C(F)(F)C(F)(F)C(F)(F)F
not listed: [5] | [6] | [7] | [15] | [16] | [19]
inactive: all other assays above
